Compound activity as filed in PubChem.
Anthrax LF prot: Bacillus anthracis LF protease inhibitors, primary screen, biochemical, multiplex microsphere, MLPCN library | Lethal factor (Bacillus anthracis), P15917 | multiplex microsphere protease cleavage assay | inhibition, % at 10 µM | actives 0.12% (n = 360,000) | AID 588501, 2011
Target sequence (P15917 whole entry, looked up): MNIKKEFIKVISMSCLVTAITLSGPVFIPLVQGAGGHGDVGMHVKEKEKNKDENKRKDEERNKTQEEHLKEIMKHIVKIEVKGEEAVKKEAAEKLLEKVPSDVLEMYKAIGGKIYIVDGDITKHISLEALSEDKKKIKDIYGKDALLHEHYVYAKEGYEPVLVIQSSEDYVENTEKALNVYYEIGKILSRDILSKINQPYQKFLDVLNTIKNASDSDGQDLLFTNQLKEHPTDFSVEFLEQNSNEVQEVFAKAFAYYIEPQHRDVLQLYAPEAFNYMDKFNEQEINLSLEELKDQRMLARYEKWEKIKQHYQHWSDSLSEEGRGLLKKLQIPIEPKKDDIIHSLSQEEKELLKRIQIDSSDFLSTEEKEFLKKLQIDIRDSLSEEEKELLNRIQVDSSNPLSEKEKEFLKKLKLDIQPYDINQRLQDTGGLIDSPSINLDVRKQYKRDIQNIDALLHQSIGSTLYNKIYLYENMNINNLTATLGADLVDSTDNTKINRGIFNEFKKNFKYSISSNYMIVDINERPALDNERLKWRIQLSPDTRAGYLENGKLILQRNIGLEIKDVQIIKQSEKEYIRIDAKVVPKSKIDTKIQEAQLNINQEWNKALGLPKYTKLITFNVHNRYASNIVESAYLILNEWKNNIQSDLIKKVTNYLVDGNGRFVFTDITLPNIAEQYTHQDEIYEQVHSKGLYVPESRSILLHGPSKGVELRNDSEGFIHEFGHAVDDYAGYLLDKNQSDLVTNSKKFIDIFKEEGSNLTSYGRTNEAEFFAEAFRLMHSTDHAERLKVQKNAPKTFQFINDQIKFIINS
DUSP3 inh: VHR1 phosphatase inhibitors, primary screen, biochemical, absorbance, uHTS; inhibition, % at 13.3 µM; actives 0.52% (n = 290,000); recombinant VHR phosphatase, pNPP absorbance; Dual specificity protein phosphatase 3 (Homo sapiens), P51452; in the data active = inhibition above about 50%
MazF activator: activators of E. coli MazEF toxin-antitoxin RNase, primary screen, biochemical, fluorescence, uHTS | Endoribonuclease toxin MazF (Escherichia coli (strain K12)), P0AE70 | actives 0.32% (n = 350,000) | FAM/BHQ RNA-DNA oligo cleavage fluorescence, 5 h | activation, % at 20 µM; in the data active = activation above about 50%
Autofluor counter: flagged as autofluorescent in microsphere protease counterscreen | compound autofluorescence counterscreen, microsphere flow cytometry; hits give high values | fluorescence intensity (no concentration beside the values) | actives 3.1% (n = 360,000) | AID 624483; in the data active = fluorescence intensity above about 16000; inconclusive = no clear call, values can overlap the other calls
BoNT-F LC inh: BoNT/F light chain protease inhibitors, primary screen, biochemical, flow cytometry, MLPCN library. Multiplex microsphere protease cleavage assay. inhibition, % at 10 µM. actives 0.22% (n = 360,000). Botulinum neurotoxin type F light chain protease (Clostridium botulinum); in the data active = inhibition above about 35%, passing the limit was not always enough; inconclusive = no clear call, values can overlap the other calls
BoNT-A LC inh2: BoNT/A light chain protease inhibitors, primary screen, biochemical, flow cytometry, MLPCN library | Botulinum neurotoxin type A light chain protease (Clostridium botulinum A str. ATCC 3502) | multiplex microsphere protease substrate cleavage | inhibition, % at 10 µM | actives 0.17% (n = 360,000)
Numbers stand for hits; n = inactive; u = inconclusive; x = no result given. Hits are enriched below; roughly 4% of the tested compounds scored in any of these assays. Cut-off read from the data, not from the text of the source, unless noted: active = inhibition above about 30%; inconclusive = no clear call, values can overlap the other calls; inactive = below that.

SMILES	Anthrax LF prot	DUSP3 inh	MazF activator	Autofluor counter	BoNT-F LC inh	BoNT-A LC inh2
CCOC(=O)c1ccc(NC(=O)C(CC)(CC)C(=O)OCC)cc1	n	n	n	18219	n	n
CCOC(=O)c1c(C)[nH]c(C2=NNC(=Nc3cccc(Cl)c3)SC2)c1C	x	n	x	x	x	x
Cc1ccc(C)c2c1cc(C)c1nnc(SCC(=O)N3CCCc4ccccc43)n12	n	60	n	n	n	n
CN(C)S(=O)(=O)c1c(Cl)cccc1Cl	n	n	n	23563	n	n
COc1cc(F)ccc1-c1cc(C(=O)NCc2cccs2)[nH]n1	n	x	x	n	n	n
CCSc1ccccc1C(=O)N1CCN(Cc2ccc3c(c2)OCO3)CC1	n	n	n	22336	n	n
COc1cc(/C=C2\SC(c3ccc(C)cc3)=NC2=O)ccc1O	n	n	n	n	n	n
CCOc1ccc(OCCNC2CCCC2)cc1	n	n	n	22478	n	u
CCOC(=O)N1CCN(Cc2nc(-c3cccc(C)c3)no2)CC1	n	n	n	22782	n	n
CCOC(=O)Cn1c(S(=O)(=O)Cc2ccc(F)cc2)nc(-c2ccccc2)c1-c1ccccc1	n	n	n	16161	n	u
CC(C(=O)Nc1ccc(Cl)cc1)N(C)Cc1cccs1 (stereo not drawn)	n	n	n	n	n	n
CN(C)C(=O)C1(c2ccccc2)CCN(S(=O)(=O)c2ccccc2)CC1	n	n	n	n	n	n
CC(C)CSc1ncnc2c1oc1nc3c(cc12)COC(C)(C)C3	n	n	n	20132	n	n
COCCNC(=O)c1onc(CCl)c1C(=O)OC	n	n	n	n	n	n
O=c1[nH]c(=O)n(Cc2ccc(F)cc2)c(O)c1C=NCCCn1ccnc1	n	n	n	20628	n	n
COc1ccc(-c2cc(C(=O)NCC3CCCO3)c3cc(C)ccc3n2)cc1 (stereo not drawn)	n	n	n	n	n	n
CCOC(=O)C1=C(CSCC(=O)OC)NC(=O)NC1c1cc(C)ccc1C (stereo not drawn)	n	n	n	22020	n	n
CS(=O)(=O)Nc1ccc(S(=O)(=O)N2CCCCCC2)cc1	n	n	n	n	n	n
O=[N+]([O-])c1ccc(Cl)c(C[n+]2cccc3ccccc32)c1	n	n	n	n	49	n
O=C(Cc1cccs1)NCc1ccccc1F	n	n	n	21726	n	n
Cc1ccnc(NC(=O)c2ccc3c(c2)OCO3)c1	n	n	n	n	n	n
CCC(CC)C(=O)c1c[nH]c(C(=O)NCCCn2ccnc2)c1	n	n	n	22434	n	u
CC(=O)Nc1cccc(NC(=S)Nc2ccc(F)c(Cl)c2)c1	n	n	n	n	n	n
O=C(Cc1ccccc1)N1CCCC(c2nc(-c3cccs3)no2)C1 (stereo not drawn)	n	n	n	23522	n	n
N#CC(C(=O)NCCc1ccccc1)c1nc2ccccc2nc1N1CCOCC1 (stereo not drawn)	n	n	928.4	n	n	n
SMILES	Anthrax LF prot	DUSP3 inh	MazF activator	Autofluor counter	BoNT-F LC inh	BoNT-A LC inh2
O=C(NCc1ccc(F)cc1)C1CCCN(C(=O)Nc2ccccc2)C1 (stereo not drawn)	n	n	n	19569	n	u
O=[N+]([O-])c1cc(Cl)ccc1N1CCCCC1	n	n	n	n	n	n
CSCCC(N=Cc1c(O)n(-c2ccc(F)cc2)c(=O)[nH]c1=O)C(=O)OC(C)(C)C (stereo not drawn)	n	n	n	n	n	n
O=c1c2c([N+](=O)[O-])cc([N+](=O)[O-])cc2sn1Cc1ccccc1	n	n	n	n	56	50
O=C(NCCCN1CCOCC1)c1ccc(Br)s1	n	n	n	n	n	n
Cc1cc(C)n(-c2nc(NC(C)C)nc(NC(C)C)n2)n1	n	n	n	n	n	n
CC1(C)NC(=O)N(CCCOc2ccc3c(c2)CCC3)C1=O	n	n	n	n	n	n
O=C(NCCCn1ccnc1)c1cc(C(=O)C2CC2)c[nH]1	n	n	n	n	n	n
Cc1cc(OCC(O)CN2C(C)CCCC2C)ccc1C(C)C (stereo not drawn)	n	n	n	n	n	n
O=C(CN1CCN(c2nc(-c3ccc(F)cc3)cs2)CC1)Nc1ccc2c(c1)OCO2	n	n	n	16899	n	n
COC(=O)c1ccc2c(=O)n(-c3ccccc3)c(=S)[nH]c2c1	n	n	n	n	n	n
CCOC(=O)[C@H]1[C@H]2COc3ccc(Cl)cc3[C@@H]2N2C(=O)CN(Cc3ccccc3)C(=O)[C@@]12C	n	x	n	n	n	n
CCc1nnc(NC(=O)CSc2nnc(-c3ccco3)n2CC)s1	n	n	n	22759	n	n
CC(C)c1nc2sc3c(=O)[nH]cnc3c2c2c1CCCC2	n	n	67.8	n	n	n
CC(C)NC(=O)CSc1ccccc1C(=O)N1CCN(S(=O)(=O)/C=C/c2ccccc2)CC1	n	x	n	n	n	n
O=C(COC(=O)c1cccnc1Cl)c1ccc(Cl)cc1Cl	n	n	n	19499	n	n
O=C(CCCn1c(=S)[nH]c2ccc(Br)cc2c1=O)N1CCN(c2ccccn2)CC1	n	n	n	16819	n	n
Cc1cc(=O)[nH]c(S/C=C/c2ccccc2)n1	n	n	n	20598	n	n
CC(C)CNC(=O)c1cccc2c(-c3cccc(C(N)=O)c3)coc12	n	x	x	n	n	n
CCOc1ccc(C2CC(c3ccccc3)Nc3nc(N)nn32)cc1 (stereo not drawn)	n	n	n	18914	n	u
O=C(Cn1ncc2c(=O)oc3ccccc3c21)NCC1COc2ccccc2O1 (stereo not drawn)	n	n	n	n	n	n
O=C(OCC(F)(F)C(F)F)c1ccccc1C(=O)Oc1ccc(F)cc1F	n	n	n	20051	n	u
CCCC(=O)NC1=C(C#N)C2(CCCC2)Cc2ccccc21	n	n	n	17626	n	u
O=C(N/N=C/c1ccc(-c2ccccc2[N+](=O)[O-])o1)[C@H]1C[C@@H]1c1ccccc1	n	n	n	n	n	n
